Experimental data: PubChem BioAssay (NCATS)
Where “and” joins values, the source holds several entries; their conditions need not be identical. Equal values may be shown once. Records with an inconclusive call do not appear. A number with no mark means an inactive call. Calls of active or inactive are those of the source. Calls follow the shape of the dose curve; as a rule, active = well fitted inhibition curve with a large enough effect; inconclusive = small, poorly fitted or top-dose-only effect; inactive = flat fitted curve, though single readings scatter.

Columns and labels:
[1] = tested on: CRL-7250; assay: Cytotoxic Profiling of Annotated Libraries Using Quantitative High-Throughput Screening (AID 1296008); conditions: Five cell lines viability, CellTiter-Glo ATP luminescence, 48-72 h; max response: stronger effect = lower value; also: potency is read from the fitted curve at half-maximal effect; as to max response: % is scaled to controls: 0 for no effect and ±100 for the full control effect
Procedure, shortened: (§1)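 Cytotoxicity was measured as CellTiter-Glo ATP luminescence, read after 10 min at room temperature. Compound treatment of the cells lasted 48 or 72 hr at 37 degrees Celsius in a qHTS format.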

[2] = tested on: HEK293; assay: as above; conditions: Five cell lines viability, CellTiter-Glo ATP luminescence, 48-72 h; max response: stronger effect = lower value
Procedure, shortened: as §1

[3] = tested on: HaCat; assay: as above; conditions: Five cell lines viability, CellTiter-Glo ATP luminescence, 48-72 h; max response: stronger effect = lower value
Procedure, shortened: as §1

[4] = tested on: KB-3-1; assay: as above; conditions: Five cell lines viability, CellTiter-Glo ATP luminescence, 48-72 h; max response: stronger effect = lower value
Procedure, shortened: as §1

[5] = tested on: NIH3T3; assay: as above; conditions: Five cell lines viability, CellTiter-Glo ATP luminescence, 48-72 h; max response: stronger effect = lower value
Procedure, shortened: as §1

[6] = tested on: HACAT; assay: qHTS assay to identify novel small-molecules to repurpose for Merkel cell carcinoma treatment (AID 1296009); conditions: MCC and control cell lines, CellTiter-Glo viability, 72 h
Procedure, shortened: (§2)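 Cell viability measured by CellTiter-Glo following 72 hr compound treatment at 37 degree celsius, with NPC and MIPE libraries tested in 8- and 11-point concentration series.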

[7] = tested on: HEK293T; assay: as above; conditions: MCC and control cell lines, CellTiter-Glo viability, 72 h; at 44.8 µM (top of the series) unless noted
Procedure, shortened: as §2

[8] = at 44.8 µM (top of the series) unless noted
Also: nearly all actives have a fitted effect of over 60% in size.

COc1nccc(-c2c(-c3ccc(F)cc3)ncn2C2CCC(O)CC2)n1 (configuration not stated)
max response [1]: 2.19% and -0.385%
max response [2]: -17.3%
outcome [2]: inactive
max response [3]: -10.4%
outcome [3]: inactive
outcome [4]: inactive
max response [5]: -1.87%
outcome [6, 8]: inactive
outcome [7]: inactive

COc1ccc(CCC(=O)Nc2nc3ccc(Cl)cc3s2)cc1OC
max response [1]: 1.51% and -1.65%
max response [2]: -26%
max response [3]: -6.83%
outcome [3]: inactive
max response [4]: -8.12% and -15.4%
max response [5]: -12.1%
outcome [5]: inactive
outcome [6, 8]: inactive

CCCCn1c(=O)n(Cc2ccccc2F)c(=O)c2[nH]c(Cc3ccc(NC(C)=O)cc3)nc21
max response [1]: -20% and 4.17%
max response [2]: -5.59% and -2.73%
max response [3]: -7.85%
outcome [3]: inactive
max response [4]: -6.11%
outcome [4]: inactive
max response [5]: -1.2% and 4.04%
outcome [6, 8]: inactive

c1cc(OCCN2CCCCC2)cc(-c2n[nH]c3ccc(-c4ncn[nH]4)cc23)c1
max response [1]: -3.49%
outcome [1]: inactive
outcome [3]: inactive
max response [4]: -21.9%
max response [5]: -3.48% and 4.45%
outcome [6, 8]: inactive

c1ccc(CNc2nc(N3CCOc4ccccc43)nc3c2CCCC3)cc1
max response [1]: 3.99%
outcome [1]: inactive
max response [3]: -18.6% and -15.3%
max response [4]: 8.67% and -13.6%
max response [5]: 3.56%
outcome [5]: inactive

C[C@H](c1ccc(F)cc1CCCC(=O)O)N(c1cc(F)ccc1F)S(=O)(=O)c1ccc(Cl)cc1
max response [1]: -0.7% and -8.45%
max response [2]: -10.5%
outcome [2]: inactive
outcome [3]: inactive
max response [4]: -5.45% and 4.45%
max response [5]: -19.7% and 4.43%
outcome [6, 8]: inactive
outcome [7]: inactive

COc1nc(C)cnc1NS(=O)(=O)c1cccnc1-c1ccc(-c2nnco2)cc1
max response [1]: 1.92% and 1.59%
outcome [2]: inactive
max response [3]: 3.49%
outcome [3]: inactive
max response [4]: -0.147%
outcome [4]: inactive
max response [5]: -2.15%
outcome [5]: inactive
outcome [6, 8]: inactive
outcome [7]: inactive

CN1C(=O)C(Cc2c[nH]c3ccccc23)NC1=S (configuration not stated)
max response [1]: 3.65% and -1.79%
max response [2]: 1.8%
outcome [2]: inactive
outcome [3]: inactive
max response [4]: 2.81%
outcome [4]: inactive
max response [5]: -1.6% and -5.02%
outcome ([6]; at 17.4 µM (top of the series)): inactive
outcome ([6]; at 44.8 µM (top of the series)): inactive
outcome [7]: inactive

CCNC(=O)CCCC=CC[C@@H]1[C@H](C=CC(O)CCc2ccccc2)[C@@H](O)C[C@@H]1O (some centres not stated)
max response [1]: -10.2%
max response [2]: -24.5%
max response [3]: 4.63%
max response [4]: 9.82%
max response [5]: -1.84%

Cc1cccc2c1CC[C@H](CN1CCC(c3c(Cl)cccc3Cl)CC1)C[C@@H]2O
max response [1]: -6.89% and 0.148%
Potency [2]: 14.6 µM (active)
max response [3]: 1.39%
max response [4]: -8.1%
max response [5]: -20.2%

O=S(=O)(O)c1ccc2cc(N=Nc3cc(S(=O)(=O)O)c4cccnc4c3O)ccc2c1
max response [1]: -1.21%
max response [2]: -8.8% and -0.547%
max response [3]: -5.73% and 2.13%
max response [4]: -11.7% and -5.81%
max response [5]: -3.13% and 2.59%

COc1ccc2ccc(=O)oc2c1CC=C(C)C
max response [1]: -22%
max response [2]: -5%
max response [3]: -6.16%
outcome [4]: inactive
max response [5]: -31.4%

COc1cc(C=CC(=O)O)ccc1O
max response [1]: 1.23%
max response [2]: -0.866%
max response [3]: -11.1%
max response [4]: 4.21%
outcome [5]: inactive

OC[C@H]1O[C@@H](O[C@H]2[C@@H](O)[C@@](O)(CO)O[C@@H]2CO)[C@H](O)[C@@H](O)[C@@H]1O
max response [1]: -0.0942%
max response [2]: -3.28%
max response [3]: 1.22%
max response [4]: -0.101%
max response [5]: 2.52%

NC(=O)c1ccc(N(C(N)=O)c2c(F)cccc2F)nc1-c1ccc(F)cc1F
max response [1]: -5.46% and 0.374%
max response [2]: -4.84% and -3.96%
max response [3]: -19.1% and -25.7%
max response [4]: 7.33%
outcome [4]: inactive
max response [5]: 4.54%
outcome [5]: inactive
